Measurements from PubChem BioAssay AID504332 (National Center for Advancing Translational Sciences (NCATS), 2011).
Hit rate of the full screen: of about 350,000 compounds, about 31,000 (8.9%) were called active. Not shown: some 15% with an inconclusive outcome. The call rests on the fitted dose curve; in most records, active means well fitted inhibition curve with a large enough effect; inconclusive means small, poorly fitted or top-dose-only effect; inactive means no such curve, though single readings can be large or run the other way. Many of the other results were omitted from the sample, so actives are more common in it than they were.

Each compound was assayed against Histone-lysine N-methyltransferase EHMT2 (Homo sapiens) (UniProt Q96KQ7) (assay: qHTS Assay for Inhibitors of Histone Lysine Methyltransferase G9a). Details: G9a H3K9 monomethylation, AlphaScreen, 2 h; series mostly up to 59 µM; activity, negative = inhibition: at the top concentration.
Source text: Methylated lysines, on the N-terminal tails of histone proteins serve as epigenetic markers to recruit factors that can then modify local chromatin structure to lead to functional consequences. G9a and other members of the SUV39 family of the SET domain-containing superfamily of histone lysine methyltransferases (HMT) have been identified to specifically methylate Lys9 of histone H3 (H3K9). G9a catalyzes the mono- and di-methylation of H3K9 in mammalian euchromatic regions, where the resulting H3K9me2 is indicative of transcriptional repression. […] The inhibition of G9a will result in transcriptional activation and work synergistically with DNA methyltransferase and histone deacetylase inhibitors, to kill cancer cells. This qHTS assay for identification of G9a inhibitors is a chemiluminescence based AlphaScreen (PerkinElmer). Methylation of biotinylated-histone peptide is measured through specific antibody-based detection, in conjunction with streptavidin-coated donor and anti-IgG antibody-coated acceptor beads. The method is particularly well suited for detection of inhibitors acting by the desired histone peptide competitive mechanism and is applicable to testing other HMTs. Although AlphaScreen has significant advantages with its utility in a variety of epigenetic target assays, the primary screening data provided in this deposition should be used with caution due to the prevalence of screening artifacts. An AlphaScreen counterscreen is highly recommended to be run against any putative actives to eliminate non specific artifacts. Alternatively, one can use other AlphaScreen assays in PubChem to filter out promiscuous hits. Quinn et al. A chemiluminescence-based method for identification of histone lysine methyltransferase inhibitors. Mol Biosyst 6(5): 782-8. 2010. PMID: 20567762 [2] Baell,Holloway. New substructure filters for removal of pan assay interference compounds (PAINS) from screening libraries and for their exclusion in bioassays. J Med Chem. 53(7):2719-40. 2010. PMID: 20131845 NIH Molecular Libraries Probe Production Network [MLPCN] NIH Chemical Genomics Center [NCGC] Structural Genomics Consortium (SGC) NIH Grant: 5U54 MH084681-02
To each well of a 1,536w plate, 2ul of HMT enzyme (final 20nM) were added, using a nanoliter dispenser. The G9a- and GLP-inhibitor BIX-01294 (CID: 25150857) are used as an intraplate control, with a 16-point titration in duplicate. A Kalypsys pin-tool transferred 23nl of library compound solution in DMSO to each well. Following a 15 min incubation of enzyme with compounds at room temperature, 1ul mixture of b-H3K9 peptide substrate (final 500nM) and SAM cofactor (final 20uM) were added. Reactions were allowed to proceed at room temperature for 2 hours. Methylated b-H3K9 peptide product was detected with 0.5 ug/mL rabbit polyclonal anti-monomethyl histone H3K9 antibody (Abcam Inc., Cambridge, MA) and 20 ug/mL each streptavidin-coated donor and anti-rabbit IgG acceptor AlphaScreen beads. Antibody and beads were added in a 1ul dispense, for a final volume of 4ul, and plates were incubated, protected from the light, for 10 min at room temperature. Microplates were then read on an EnVision multilabel plate reader using the 1,536 plate HTS AlphaScreen aperture (excitation time 80 ms, measurement time 240 ms).
Further: nearly all actives have a fitted effect of over 75% in size.
On the % scale 0 is the no-effect control and ±100 the full control effect; potency means the concentration at half of the fitted maximal effect.

Chain of Histone-lysine N-methyltransferase EHMT2 (Homo sapiens) (Q96KQ7 913-1193 limits assumed): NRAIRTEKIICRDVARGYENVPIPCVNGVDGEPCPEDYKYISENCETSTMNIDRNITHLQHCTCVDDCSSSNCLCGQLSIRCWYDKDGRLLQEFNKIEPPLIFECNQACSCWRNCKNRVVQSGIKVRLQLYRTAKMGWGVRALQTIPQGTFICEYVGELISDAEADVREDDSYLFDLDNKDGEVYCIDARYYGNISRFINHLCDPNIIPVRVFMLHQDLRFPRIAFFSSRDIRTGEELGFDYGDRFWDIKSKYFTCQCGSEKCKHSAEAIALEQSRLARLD

activity, negative = inhibition, inactive:
Cc1cc(C)c(NC(=O)c2cc3sc(Cl)cc3n2C)c(C)c1 5.54%, CCCn1c(=N)c(C(=O)NCc2ccccc2)cc2c(=O)n3cccc(C)c3nc21 0.45%, NC(=O)C1CCN(C(=O)c2cn(-c3ccccc3)nc2-c2cccnc2)CC1 1.41% [at 102 µM], COc1ccccc1CNC(=O)CCn1c(=O)c2ccccc2n(CC(=O)Nc2cccc(Cl)c2)c1=O -25%, Fc1ccc(-c2nc(Nc3cccc(Cl)c3)nc3c2COc2ccccc2-3)cc1 -3.69%, CCOc1cccc(NC(=O)C2CCCN(S(=O)(=O)c3ccc(OC)cc3)C2)c1 (stereo not drawn) -28.2% [at 102 µM], O=C(CC1Nc2ccccc2NC1=O)Nc1ccccc1NC(=O)CC1Nc2ccccc2NC1=O (stereo not drawn) -46.1% [at 102 µM], Cc1ccc(C(=O)CNc2ccc(F)cc2)cc1 0.291%, CC(C)CN(Cc1c(O)ccc2c(=O)c(-c3ccccc3)coc12)CC(C)C 6.97% [at 102 µM], CCCCn1c(=O)c(CCC(=O)OCC(=O)Nc2ccc(C)c(Cl)c2)nc2ccccc21 21.2%, CC(C)(C)C(=O)COC(=O)c1cc(S(=O)(=O)N2CCCCC2)ccc1N1CCOCC1 -0.482% [at 102 µM], CCOC(=O)C1CCN(Cc2nnc(-c3cccc(Br)c3)o2)CC1 -1.61% [at 102 µM], O=C(O)CCC(=O)NCc1ccc(C(=O)O)cc1 -34% [at 102 µM], CC(=O)Nc1ccc(NC(=O)c2sc3nc4c(c(-c5ccc(C)cc5)c3c2N)CCC4)cc1 -37.6%, C[C@H]1[C@H]2c3nc4ccccc4n3C[C@H]1ON2C1CCCCC1 20.1% [at 102 µM], CC(=O)c1c(-c2ccccc2)c2ccccc2[nH]c1=O -27.3% [at 102 µM], O=C1N(Cc2ccccc2)c2ccc(Cl)cc2C1(O)c1c[nH]c2ccccc12 (stereo not drawn) -32.9%, OCC[C@H]1C[C@H](O)[C@@H](O)[C@]2(CCc3ccccc3O2)O1 7.67% [at 2.33 µM], O=C(CCc1nc(CN2CCN(S(=O)(=O)c3ccc(F)cc3)CC2)no1)N1CCCCC1 -32.6%, CCOc1ccc(N(CC)S(=O)(=O)N2CCCC(C(=O)NCc3ccc(SC)cc3)C2)cc1 (stereo not drawn) -30.4%, Cc1cc(C)cc(NC(=O)N2CCCCCCC2)c1 6.79% [at 102 µM], CCN(C(=O)COC(=O)c1sccc1C)c1c(N)n(Cc2ccccc2)c(=O)[nH]c1=O 4.77% [at 0.501 µM], COc1ccc2c(c1)CCc1c(C(=O)Nc3cc(C)ccc3O)noc1-2 -23.4%, CCCCCN(C(=O)CCC(=O)OCCOc1ccc(OC)cc1)c1c(N)n(CCCC)c(=O)[nH]c1=O -22.8% [at 102 µM], CCCOC(=O)c1ccc(N2C(=O)c3ccccc3C2=O)cc1 -5.76%, CCCn1c(=N)n(CC(O)COc2ccccc2OC)c2ccccc21 (stereo not drawn) 0.0305%, CCCCOc1ccc(-c2ncc(C(=O)OCC)c(N)n2)cc1 6.88% [at 12.7 µM], O=C(CSc1n[nH]c(-c2ccccc2)n1)N1CCCCC1 3.52%, C=CCSc1nc2c(c(=O)[nH]c(=O)n2C)n1Cc1ccccc1 30.7% [at 102 µM], CNS(=O)(=O)c1cccc(C(=O)NC2CCCc3ccccc32)c1 (stereo not drawn) -3.96% [at 102 µM], O=C(NCCc1ccco1)C(=O)NCCC1CCCCN1S(=O)(=O)c1ccccc1 (stereo not drawn) 10.9% [at 0.501 µM], OCCN1CCN(c2nnc(-c3ccccc3)c3ccccc23)CC1 -2.01% [at 102 µM], Cn1c(S(=O)(=O)O)nc2ccccc21 -15% [at 102 µM], COc1ccc(C(=O)COC(=O)CCCC(=O)Nc2cc(C(F)(F)F)ccc2Cl)cc1 2.92%, CCS(=O)(=O)N1CCc2cc(C(=O)NCc3ccc(OC)cc3)ccc21 -45%, CC(=O)c1ccc(Cc2ncc(C(F)(F)F)cc2Cl)s1 -41.4%, Cc1cc(Cl)c2oc(C(=O)NC(C)c3ccncn3)c(C)c2c1 (stereo not drawn) -0.418% [at 102 µM], Cc1ccc2nc(/C(C#N)=C/c3ccc(-c4ccc(C(=O)OC(C)C)cc4)o3)[nH]c2c1 -5.43%, Cc1nc2cnc(Nc3ccccc3)nc2n(C[C@H]2CCCO2)c1=O 8.09% [at 0.501 µM]

Potency, active:
NS(=O)(=O)c1cccc(NC(=O)COC(=O)/C=C/c2ccco2)c1 25.1 µM, Cn1c(-c2sc3cc(C(F)(F)F)cnc3c2-c2ccccc2)n[nH]c1=S 2.24 µM, Oc1ccc(N=Nc2nccs2)c(O)c1 44.7 µM, CCC(C)Sc1nc2c(c(=O)[nH]c(=O)n2C)n1CC(O)COc1cccc2ccccc12 (stereo not drawn) 7.94 µM, Cc1cc(C)c2nc(SCC(=O)N(C)C3CCS(=O)(=O)C3)cc(C)c2c1 (stereo not drawn) 44.7 µM, COc1ccc(C2/C(=C(/O)c3ccc(OC(C)C)cc3)C(=O)C(=O)N2CCCN2CCOCC2)cc1 (stereo not drawn) 44.7 µM, Cc1ccc(NNC(=O)c2cccs2)cc1Cl 8.91 µM, COc1ccc(C2CC(c3cccs3)=NN2c2ccc(F)cc2)cc1OC (stereo not drawn) 3.98 µM, CC(Oc1cccc(Cl)c1)C(=O)Nc1ccc(S(=O)(=O)Nc2ncccn2)cc1 (stereo not drawn) 35.5 µM
